According to paper PMC7862700, “An all-to-all approach to the identification of sequence-specific readers for epigenetic DNA modifications on cytosine”:

What was measured:
Test in all cases: DAPPL (digital affinity profiling via proximity ligation, sequencing); 10 mM Tris-HCl pH 7.5, 50 mM NaCl, 1 mM DTT, 4% glycerol, room temperature, 30 min; GST-TFs on glutathione beads, 16-mer random dsDNA library, 0.1% formaldehyde crosslink after washing; high values mean tight binding
[1] = target: T1, FLI1 (Homo sapiens, UniProt Q01543 1-452); conditions: protein: recombinant; tags: N-terminal GST; dsDNA, one strand shown
T1 sequence: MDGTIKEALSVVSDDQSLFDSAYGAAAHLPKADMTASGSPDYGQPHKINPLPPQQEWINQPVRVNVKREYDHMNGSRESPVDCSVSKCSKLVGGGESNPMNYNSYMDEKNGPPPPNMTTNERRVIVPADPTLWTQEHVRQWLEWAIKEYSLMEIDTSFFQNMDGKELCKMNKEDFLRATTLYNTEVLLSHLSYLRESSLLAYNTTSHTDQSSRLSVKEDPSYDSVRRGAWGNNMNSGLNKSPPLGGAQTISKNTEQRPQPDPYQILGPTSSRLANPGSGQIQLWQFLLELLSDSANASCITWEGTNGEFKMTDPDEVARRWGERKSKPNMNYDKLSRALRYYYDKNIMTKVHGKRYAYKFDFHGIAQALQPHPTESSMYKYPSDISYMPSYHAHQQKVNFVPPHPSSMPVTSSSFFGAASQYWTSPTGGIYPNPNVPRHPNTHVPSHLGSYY
In short: (§1)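 Pools of DNA-barcoded human transcription factors, expressed in yeast as GST fusions on glutathione beads and combined with a tag-only sample, were incubated with 200 nmole of a 16-mer random double-stranded DNA library. Incubation took 30 min at room temperature in Tris/NaCl/DTT/glycerol buffer and was followed by washing, 0.1% formaldehyde crosslinking, proximity ligation (BsaI/T4 ligase, 1 h, 37 °C), PCR amplification and sequencing on an Illumina NextSeq500. Binding signal is the ratio of a hexamer's read frequency for a factor to its frequency for the tag-only sample.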

[2] = target: T2, ELK1 (Homo sapiens, UniProt P19419 1-428); conditions: protein: recombinant; tags: N-terminal GST; dsDNA, one strand shown
T2 sequence: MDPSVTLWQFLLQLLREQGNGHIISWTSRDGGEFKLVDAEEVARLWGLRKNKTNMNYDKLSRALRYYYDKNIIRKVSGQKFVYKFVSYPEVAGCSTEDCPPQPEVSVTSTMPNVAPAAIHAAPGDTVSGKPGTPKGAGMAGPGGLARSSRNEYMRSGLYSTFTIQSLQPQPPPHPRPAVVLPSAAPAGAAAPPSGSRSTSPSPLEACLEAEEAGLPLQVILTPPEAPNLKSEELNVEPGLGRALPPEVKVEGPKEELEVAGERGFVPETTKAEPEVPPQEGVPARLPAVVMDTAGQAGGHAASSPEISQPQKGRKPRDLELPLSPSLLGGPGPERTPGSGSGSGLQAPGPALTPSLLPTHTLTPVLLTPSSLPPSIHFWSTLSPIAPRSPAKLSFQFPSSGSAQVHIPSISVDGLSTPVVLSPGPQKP
In short: as §1

[3] = target: T3, GABPA (Homo sapiens, UniProt Q06546 1-454); conditions: protein: recombinant; tags: N-terminal GST; dsDNA, one strand shown
T3 sequence: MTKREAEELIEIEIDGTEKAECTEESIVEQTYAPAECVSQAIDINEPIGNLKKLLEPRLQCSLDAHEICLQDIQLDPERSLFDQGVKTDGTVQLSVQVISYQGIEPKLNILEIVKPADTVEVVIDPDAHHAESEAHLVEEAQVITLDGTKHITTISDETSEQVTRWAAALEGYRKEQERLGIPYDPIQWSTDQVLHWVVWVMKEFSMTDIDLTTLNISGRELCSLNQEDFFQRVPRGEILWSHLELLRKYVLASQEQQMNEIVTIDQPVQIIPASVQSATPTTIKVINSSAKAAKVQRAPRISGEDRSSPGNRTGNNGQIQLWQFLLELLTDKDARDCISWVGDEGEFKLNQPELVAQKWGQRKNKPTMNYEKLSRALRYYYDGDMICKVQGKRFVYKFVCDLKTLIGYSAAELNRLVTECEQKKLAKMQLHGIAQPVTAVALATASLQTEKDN
In short: as §1

[4] = target: T4, ERG (Homo sapiens, UniProt P11308 1-479); conditions: protein: recombinant; tags: N-terminal GST; dsDNA, one strand shown
T4 sequence: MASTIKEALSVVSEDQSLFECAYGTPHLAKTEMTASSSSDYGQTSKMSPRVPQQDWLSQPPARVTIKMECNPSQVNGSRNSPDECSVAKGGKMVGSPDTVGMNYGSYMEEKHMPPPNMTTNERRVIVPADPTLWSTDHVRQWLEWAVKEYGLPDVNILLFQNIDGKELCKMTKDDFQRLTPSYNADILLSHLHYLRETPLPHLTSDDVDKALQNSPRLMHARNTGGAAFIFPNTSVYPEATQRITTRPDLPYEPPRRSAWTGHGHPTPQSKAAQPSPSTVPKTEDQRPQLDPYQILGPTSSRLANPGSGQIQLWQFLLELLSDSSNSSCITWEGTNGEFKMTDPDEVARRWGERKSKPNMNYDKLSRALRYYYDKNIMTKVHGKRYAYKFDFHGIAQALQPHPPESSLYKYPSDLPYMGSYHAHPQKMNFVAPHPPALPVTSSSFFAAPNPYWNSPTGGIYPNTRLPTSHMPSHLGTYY
In short: as §1

[5] = target: ELF1 (Homo sapiens, UniProt P32519 1-619); conditions: protein: recombinant; tags: N-terminal GST; dsDNA, one strand shown
Sequence of ELF1 (P32519 whole entry): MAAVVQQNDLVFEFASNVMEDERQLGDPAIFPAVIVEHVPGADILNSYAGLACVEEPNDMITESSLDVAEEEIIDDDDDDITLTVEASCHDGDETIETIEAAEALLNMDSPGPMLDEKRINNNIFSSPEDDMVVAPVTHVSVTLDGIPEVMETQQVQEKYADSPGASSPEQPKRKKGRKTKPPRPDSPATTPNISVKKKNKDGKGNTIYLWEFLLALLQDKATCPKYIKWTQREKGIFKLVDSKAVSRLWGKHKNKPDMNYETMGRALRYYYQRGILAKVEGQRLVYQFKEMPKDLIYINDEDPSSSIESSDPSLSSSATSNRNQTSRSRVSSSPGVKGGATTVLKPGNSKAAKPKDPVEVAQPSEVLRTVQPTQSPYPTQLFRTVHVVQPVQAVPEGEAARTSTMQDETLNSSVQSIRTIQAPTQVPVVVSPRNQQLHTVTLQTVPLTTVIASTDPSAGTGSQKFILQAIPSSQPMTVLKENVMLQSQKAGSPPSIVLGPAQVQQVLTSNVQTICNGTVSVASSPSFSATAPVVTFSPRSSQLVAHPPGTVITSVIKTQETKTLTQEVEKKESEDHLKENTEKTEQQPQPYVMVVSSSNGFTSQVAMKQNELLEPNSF
In short: as §1

[6] = target: T5, EHF (Homo sapiens, UniProt Q9NZC4 1-300); conditions: protein: recombinant; tags: N-terminal GST; dsDNA, one strand shown
T5 sequence: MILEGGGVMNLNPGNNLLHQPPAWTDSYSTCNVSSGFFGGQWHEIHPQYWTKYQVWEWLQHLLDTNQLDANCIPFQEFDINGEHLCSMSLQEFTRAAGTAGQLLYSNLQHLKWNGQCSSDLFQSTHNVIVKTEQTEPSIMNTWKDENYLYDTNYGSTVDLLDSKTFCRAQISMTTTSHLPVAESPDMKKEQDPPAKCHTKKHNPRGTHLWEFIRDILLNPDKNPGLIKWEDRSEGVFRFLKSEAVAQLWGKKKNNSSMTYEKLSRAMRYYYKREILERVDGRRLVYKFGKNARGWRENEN
In short: as §1

[7] = target: SPI1 (Homo sapiens, UniProt P17947 1-270); conditions: protein: recombinant; tags: N-terminal GST; dsDNA, one strand shown
In short: as §1

[8] = target: SPIB (Homo sapiens, UniProt Q01892 1-262); conditions: protein: recombinant; tags: N-terminal GST; dsDNA, one strand shown
Sequence of SPIB (Q01892 whole entry): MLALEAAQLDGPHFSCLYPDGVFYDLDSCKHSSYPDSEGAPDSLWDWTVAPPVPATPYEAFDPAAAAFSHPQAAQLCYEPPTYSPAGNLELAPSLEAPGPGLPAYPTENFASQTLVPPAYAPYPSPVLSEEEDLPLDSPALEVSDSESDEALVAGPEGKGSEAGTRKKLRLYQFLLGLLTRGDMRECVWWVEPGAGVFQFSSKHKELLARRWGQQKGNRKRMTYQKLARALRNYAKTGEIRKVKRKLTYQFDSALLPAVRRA
In short: as §1

[9] = target: T6, ELK3 (Homo sapiens, UniProt P41970 1-407); conditions: protein: recombinant; tags: N-terminal GST; dsDNA, one strand shown
T6 sequence: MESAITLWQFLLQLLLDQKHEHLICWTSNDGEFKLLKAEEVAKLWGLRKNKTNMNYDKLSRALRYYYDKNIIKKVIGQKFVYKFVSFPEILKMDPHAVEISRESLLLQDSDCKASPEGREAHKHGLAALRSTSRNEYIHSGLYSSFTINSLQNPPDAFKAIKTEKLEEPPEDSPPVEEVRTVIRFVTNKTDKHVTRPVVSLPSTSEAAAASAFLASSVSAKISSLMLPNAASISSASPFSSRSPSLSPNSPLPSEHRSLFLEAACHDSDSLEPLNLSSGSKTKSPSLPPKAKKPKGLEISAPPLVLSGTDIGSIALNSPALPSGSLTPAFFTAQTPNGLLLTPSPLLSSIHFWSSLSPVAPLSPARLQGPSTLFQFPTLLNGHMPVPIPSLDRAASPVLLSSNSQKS
In short: as §1

[10] = target: T7, FEV (Homo sapiens, UniProt Q99581 1-238); conditions: protein: recombinant; tags: N-terminal GST; dsDNA, one strand shown
T7 sequence: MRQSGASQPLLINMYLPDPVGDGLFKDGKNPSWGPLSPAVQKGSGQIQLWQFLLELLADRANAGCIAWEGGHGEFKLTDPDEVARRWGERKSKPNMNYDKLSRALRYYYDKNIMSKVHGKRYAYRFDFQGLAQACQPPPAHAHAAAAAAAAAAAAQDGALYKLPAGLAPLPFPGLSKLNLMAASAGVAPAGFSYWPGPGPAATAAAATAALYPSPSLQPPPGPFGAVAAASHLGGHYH
In short: as §1

[11] = target: ETV5 (Homo sapiens, UniProt P41161 1-510); conditions: protein: recombinant; tags: N-terminal GST; dsDNA, one strand shown
Sequence of ETV5 (P41161 whole entry): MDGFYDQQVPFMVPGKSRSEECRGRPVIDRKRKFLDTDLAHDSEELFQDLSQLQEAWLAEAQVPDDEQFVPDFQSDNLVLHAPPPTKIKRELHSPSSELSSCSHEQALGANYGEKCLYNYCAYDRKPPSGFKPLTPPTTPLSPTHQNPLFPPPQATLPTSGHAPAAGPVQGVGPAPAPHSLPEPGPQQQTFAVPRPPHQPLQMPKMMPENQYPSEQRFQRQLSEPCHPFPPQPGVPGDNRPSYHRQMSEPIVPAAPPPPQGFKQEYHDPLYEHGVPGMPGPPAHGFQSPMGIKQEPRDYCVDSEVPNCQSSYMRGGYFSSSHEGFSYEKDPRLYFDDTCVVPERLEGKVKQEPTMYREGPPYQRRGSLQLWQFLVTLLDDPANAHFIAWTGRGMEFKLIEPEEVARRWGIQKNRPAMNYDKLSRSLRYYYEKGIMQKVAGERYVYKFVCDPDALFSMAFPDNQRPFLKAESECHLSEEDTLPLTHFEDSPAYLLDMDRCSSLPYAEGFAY
In short: as §1

[12] = target: HSF1 (Homo sapiens, UniProt Q00613 1-529); conditions: protein: recombinant; tags: N-terminal GST; chain copies: 3; dsDNA, one strand shown
Sequence of HSF1 (Q00613 whole entry): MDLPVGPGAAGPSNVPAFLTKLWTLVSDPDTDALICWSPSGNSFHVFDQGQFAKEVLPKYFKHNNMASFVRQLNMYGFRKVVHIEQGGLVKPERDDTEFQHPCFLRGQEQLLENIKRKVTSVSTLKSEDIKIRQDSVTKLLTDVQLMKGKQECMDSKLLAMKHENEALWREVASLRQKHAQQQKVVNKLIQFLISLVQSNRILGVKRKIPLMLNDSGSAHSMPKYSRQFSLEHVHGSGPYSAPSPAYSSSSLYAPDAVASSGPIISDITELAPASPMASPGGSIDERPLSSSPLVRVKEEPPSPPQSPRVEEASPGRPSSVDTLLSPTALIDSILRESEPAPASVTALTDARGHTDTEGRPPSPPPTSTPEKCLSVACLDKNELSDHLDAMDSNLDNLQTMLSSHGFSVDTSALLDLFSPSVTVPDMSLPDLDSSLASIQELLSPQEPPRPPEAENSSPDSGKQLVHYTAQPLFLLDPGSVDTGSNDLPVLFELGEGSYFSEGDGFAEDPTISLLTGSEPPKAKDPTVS
In short: as §1

[13] = target: T8, SPIC (Homo sapiens, UniProt Q8N5J4 1-248); conditions: protein: recombinant; tags: N-terminal GST; dsDNA, one strand shown
T8 sequence: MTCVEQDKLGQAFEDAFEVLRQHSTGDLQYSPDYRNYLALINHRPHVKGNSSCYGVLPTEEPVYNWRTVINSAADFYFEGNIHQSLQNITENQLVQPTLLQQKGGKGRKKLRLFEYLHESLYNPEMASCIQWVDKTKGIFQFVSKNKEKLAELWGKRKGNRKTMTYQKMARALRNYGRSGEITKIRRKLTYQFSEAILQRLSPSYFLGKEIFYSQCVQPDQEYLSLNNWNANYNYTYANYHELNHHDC
In short: as §1

[14] = target: ELF4 (Homo sapiens, UniProt Q99607 1-663); conditions: protein: recombinant; tags: N-terminal GST; dsDNA, one strand shown
Sequence of ELF4 (Q99607 whole entry): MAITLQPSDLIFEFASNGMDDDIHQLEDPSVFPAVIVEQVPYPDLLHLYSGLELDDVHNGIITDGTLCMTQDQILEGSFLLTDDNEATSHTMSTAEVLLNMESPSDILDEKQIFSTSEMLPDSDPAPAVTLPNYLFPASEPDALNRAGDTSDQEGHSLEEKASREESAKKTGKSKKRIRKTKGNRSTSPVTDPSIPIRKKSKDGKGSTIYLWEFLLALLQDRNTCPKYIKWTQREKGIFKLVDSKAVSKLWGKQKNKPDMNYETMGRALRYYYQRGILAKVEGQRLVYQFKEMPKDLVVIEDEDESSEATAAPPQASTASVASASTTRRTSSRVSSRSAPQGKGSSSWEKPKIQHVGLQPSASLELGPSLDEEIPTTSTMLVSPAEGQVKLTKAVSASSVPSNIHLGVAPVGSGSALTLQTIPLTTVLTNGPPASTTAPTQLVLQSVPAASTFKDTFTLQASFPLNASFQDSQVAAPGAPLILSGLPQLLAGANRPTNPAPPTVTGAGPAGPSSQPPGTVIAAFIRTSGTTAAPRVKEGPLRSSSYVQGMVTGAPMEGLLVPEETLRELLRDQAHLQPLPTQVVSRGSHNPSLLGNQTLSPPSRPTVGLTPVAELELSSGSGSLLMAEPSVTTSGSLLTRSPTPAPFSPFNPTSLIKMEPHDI
In short: as §1

[15] = target: T9, ELK4 (Homo sapiens, UniProt P28324-2 1-405); conditions: protein: recombinant; tags: N-terminal GST; dsDNA, one strand shown
T9 sequence: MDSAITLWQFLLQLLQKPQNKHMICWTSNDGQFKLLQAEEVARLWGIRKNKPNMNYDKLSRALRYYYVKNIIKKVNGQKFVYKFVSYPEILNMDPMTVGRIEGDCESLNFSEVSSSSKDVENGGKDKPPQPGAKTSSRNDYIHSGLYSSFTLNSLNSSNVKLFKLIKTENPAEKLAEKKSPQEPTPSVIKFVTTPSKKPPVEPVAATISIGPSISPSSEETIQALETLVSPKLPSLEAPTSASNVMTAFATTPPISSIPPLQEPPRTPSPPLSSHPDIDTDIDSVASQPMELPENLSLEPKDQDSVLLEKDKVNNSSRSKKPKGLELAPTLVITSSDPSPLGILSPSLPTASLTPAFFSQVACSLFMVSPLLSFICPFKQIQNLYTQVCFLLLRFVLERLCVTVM
In short: as §1

[16] = target: T10, ETV2 (Homo sapiens, UniProt O00321 1-342); conditions: protein: recombinant; tags: N-terminal GST; dsDNA, one strand shown
T10 sequence: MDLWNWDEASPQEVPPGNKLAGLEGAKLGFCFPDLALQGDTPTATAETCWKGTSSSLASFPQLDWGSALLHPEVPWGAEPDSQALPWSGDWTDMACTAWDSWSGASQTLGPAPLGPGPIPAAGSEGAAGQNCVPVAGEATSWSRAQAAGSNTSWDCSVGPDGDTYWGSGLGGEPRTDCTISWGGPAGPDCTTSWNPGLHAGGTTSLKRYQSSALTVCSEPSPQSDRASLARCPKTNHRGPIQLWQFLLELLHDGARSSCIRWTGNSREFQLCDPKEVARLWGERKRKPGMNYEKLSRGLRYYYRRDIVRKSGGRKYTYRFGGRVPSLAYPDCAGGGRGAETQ
In short: as §1

[17] = target: T11, ELF3 (Homo sapiens, UniProt P78545 1-371); conditions: protein: recombinant; tags: N-terminal GST; dsDNA, one strand shown
T11 sequence: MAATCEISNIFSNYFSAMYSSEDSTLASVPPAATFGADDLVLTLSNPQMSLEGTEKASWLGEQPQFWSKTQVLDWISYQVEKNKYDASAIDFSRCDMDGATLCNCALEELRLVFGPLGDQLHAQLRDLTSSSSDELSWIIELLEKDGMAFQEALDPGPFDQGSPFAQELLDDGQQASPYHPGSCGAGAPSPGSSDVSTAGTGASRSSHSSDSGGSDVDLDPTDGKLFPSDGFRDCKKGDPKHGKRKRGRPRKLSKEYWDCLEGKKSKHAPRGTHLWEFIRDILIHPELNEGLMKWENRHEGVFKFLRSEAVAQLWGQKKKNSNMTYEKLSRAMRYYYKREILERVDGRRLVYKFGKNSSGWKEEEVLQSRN
In short: as §1

[18] = target: CRX (Homo sapiens, UniProt O43186 1-299); conditions: protein: recombinant; tags: N-terminal GST; dsDNA, one strand shown
Sequence of CRX (O43186 whole entry): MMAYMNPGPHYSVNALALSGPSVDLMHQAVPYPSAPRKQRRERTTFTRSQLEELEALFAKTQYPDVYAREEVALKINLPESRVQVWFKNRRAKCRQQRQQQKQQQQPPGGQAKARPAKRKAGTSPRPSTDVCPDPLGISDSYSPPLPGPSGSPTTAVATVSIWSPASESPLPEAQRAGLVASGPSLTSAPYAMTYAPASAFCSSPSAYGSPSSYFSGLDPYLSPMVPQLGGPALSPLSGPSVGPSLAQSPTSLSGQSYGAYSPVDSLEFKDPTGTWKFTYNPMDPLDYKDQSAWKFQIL
In short: as §1

[19] = target: ETV1 (Homo sapiens, UniProt P50549 1-477); conditions: protein: recombinant; tags: N-terminal GST; dsDNA, one strand shown
Sequence of ETV1 (P50549 whole entry): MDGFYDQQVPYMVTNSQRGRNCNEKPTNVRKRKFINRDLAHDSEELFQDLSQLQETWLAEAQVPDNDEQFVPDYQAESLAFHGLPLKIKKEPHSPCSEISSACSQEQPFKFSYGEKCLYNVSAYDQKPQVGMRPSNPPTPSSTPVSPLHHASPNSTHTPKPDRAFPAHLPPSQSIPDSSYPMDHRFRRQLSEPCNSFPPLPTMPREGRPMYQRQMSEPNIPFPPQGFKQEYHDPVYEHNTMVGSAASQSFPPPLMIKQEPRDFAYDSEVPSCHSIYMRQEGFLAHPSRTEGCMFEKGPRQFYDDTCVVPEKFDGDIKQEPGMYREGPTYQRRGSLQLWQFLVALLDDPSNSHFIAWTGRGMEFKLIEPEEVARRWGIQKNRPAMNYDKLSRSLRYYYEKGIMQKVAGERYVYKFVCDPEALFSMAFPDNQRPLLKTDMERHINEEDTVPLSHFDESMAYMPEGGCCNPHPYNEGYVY
In short: as §1

GTTTAA
binding signal [1]: 1.19 fold enrichment (6-mer frequency, TF over GST control)
binding signal [2]: 1.19 fold enrichment (6-mer frequency, TF over GST control)
binding signal [3]: 1.13 fold enrichment (6-mer frequency, TF over GST control)
binding signal [4]: 1.13 fold enrichment (6-mer frequency, TF over GST control)
binding signal [5]: 1.13 fold enrichment (6-mer frequency, TF over GST control)
binding signal [6]: 1.17 fold enrichment (6-mer frequency, TF over GST control)
binding signal [7]: 1.16 fold enrichment (6-mer frequency, TF over GST control)
binding signal [8]: 1.27 fold enrichment (6-mer frequency, TF over GST control)
binding signal [9]: 1.26 fold enrichment (6-mer frequency, TF over GST control)
binding signal [10]: 1.11 fold enrichment (6-mer frequency, TF over GST control)
binding signal [11]: 1.07 fold enrichment (6-mer frequency, TF over GST control)
binding signal [12]: 1.28 fold enrichment (6-mer frequency, TF over GST control)
binding signal [13]: 1.02 fold enrichment (6-mer frequency, TF over GST control)
binding signal [14]: 1.1 fold enrichment (6-mer frequency, TF over GST control)
binding signal [15]: 1.14 fold enrichment (6-mer frequency, TF over GST control)
binding signal [16]: 1.23 fold enrichment (6-mer frequency, TF over GST control)
binding signal [17]: 1.05 fold enrichment (6-mer frequency, TF over GST control)
binding signal [18]: 1.79 fold enrichment (6-mer frequency, TF over GST control)
binding signal [19]: 1.14 fold enrichment (6-mer frequency, TF over GST control)
